TPT1 inhibitor: Candida albicans TPT1 enzyme inhibitors, primary screen, biochemical, fluorescence polarization; tRNA 2'-phosphotransferase TPT1 (Candida albicans SC5314); recombinant caTPT1, FP RNA substrate dephosphorylation; inhibition, % at 5 µM; 300,000 compounds, 0.81% hits; AID 1962, 2009;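 active = inhibition above the mean of all tested compounds plus 3 SD, set per screening campaign, cut at about 24% in these data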
Rpn11 block: Rpn11 (PSMD14) deubiquitinase inhibitors, primary screen, biochemical, fluorescence polarization, uHTS. 26S proteasome non-ATPase regulatory subunit 14 (Homo sapiens), O00487. human 26S proteasome, Ub4-pepOG fluorescence polarization; 20S core pre-blocked with epoxomicin. inhibition, % at 20 µM. 360,000 compounds, 0.59% hits. AID 588493, 2011;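 active = inhibition at 20 µM, scaled to each plate's controls, above about 33%, limit read from the data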
HNF4A DNA FP: change in binding of human HNF4A to DNA, primary screen, biochemical, fluorescence polarization, FITC-DNA; Hepatocyte nuclear factor 4-alpha (Homo sapiens), P41235; 1 h; activity change, % at 10 µM; AID 1224865, 2016; 360,000 compounds, 0.3% hits; in the data active = activity change above about 30%, passing the limit was not always enough
Target sequence (P41235 whole entry, looked up): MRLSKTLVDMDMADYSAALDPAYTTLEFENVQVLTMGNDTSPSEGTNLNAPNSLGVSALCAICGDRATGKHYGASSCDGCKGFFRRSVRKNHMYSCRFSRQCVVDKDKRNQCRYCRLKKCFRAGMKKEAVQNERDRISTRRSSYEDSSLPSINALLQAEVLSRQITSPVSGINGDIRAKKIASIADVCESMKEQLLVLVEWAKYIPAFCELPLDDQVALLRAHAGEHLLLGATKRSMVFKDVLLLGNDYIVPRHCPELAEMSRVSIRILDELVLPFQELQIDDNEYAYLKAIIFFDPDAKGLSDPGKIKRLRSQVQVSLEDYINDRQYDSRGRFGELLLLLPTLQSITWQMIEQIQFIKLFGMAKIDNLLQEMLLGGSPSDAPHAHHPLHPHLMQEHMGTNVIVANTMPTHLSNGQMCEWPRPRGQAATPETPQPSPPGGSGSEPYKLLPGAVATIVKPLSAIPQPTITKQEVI
Myeloid diff 2: induction of myeloid progenitor differentiation, primary screen, cell-based, flow cytometry, MLPCN library | ER-HoxA9 myeloid progenitors, lysozyme-GFP differentiation | calls only at 10 µM | AID 624256, 2012 | 360,000 compounds, 1% hits;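 active = normalized GFP-positive differentiation at or above the plate's own cutoff, the solvent-only control mean plus 3 SD; inconclusive = no clear call, values can overlap the other calls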;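 also: cells exposed to compound for four days before flow analysis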
Each line names hits and unclear results; the compound was inactive in the other large screens. Most compounds without a hit are left out; they make up all but 2.1% or so of the library.

CCCn1c(O)c(N=N)c2ccccc21	none
COC(=O)C1=CNC=C(C(=O)OC)C1c1ccc(Cl)cc1	Myeloid diff 2 active
COc1cc(C(C)=O)ccc1OCC(O)CN1CCN(c2c(C)cccc2C)CC1 (configuration not stated)	HNF4A DNA FP 45
Cc1cccc(-c2c(NC(=O)c3ccco3)oc3c(C)cccc3c2=O)c1	Myeloid diff 2 active
CCCn1c(NC(=O)CCNC(=O)c2ccccc2Cl)nc2ccccc21	none (no result: TPT1 inhibitor)
Cc1ccc(-n2nc3c(N4CCC(C(=O)NCc5ccccc5C)CC4)nnc(C)c3c2C)cc1	Myeloid diff 2 inconclusive (not shown: Rpn11 block)
CN(C)c1ccc(C=c2c3ccccc3n3c2cc(-c2ccccc2)[n+]3C)cc1	Rpn11 block 46, HNF4A DNA FP 74, Myeloid diff 2 inconclusive (no result: TPT1 inhibitor)
Cc1ccc(/C=N/NC(=O)c2nnn(-c3nonc3N)c2CSc2ccc(Cl)cc2)o1	none
O=C(CCNC(=O)C1CCN(S(=O)(=O)c2ccccc2)CC1)NCc1cccc(C(F)(F)F)c1	HNF4A DNA FP 38
Cc1ccc(Cc2c(-c3ccc(C#N)cc3)nc3c4ccccc4ccn23)cc1	none (no result: TPT1 inhibitor)
COc1cc(/C=C(\C#N)c2nc3ccccc3s2)cc([N+](=O)[O-])c1O	none (no result: TPT1 inhibitor)
Cc1ccc(S(=O)(=O)CCC(=O)OCC(=O)c2cc(C)n(C)c2C)cc1	none (no result: TPT1 inhibitor)
COCc1nnc(NC(=O)C2CC(=O)N(C3CCCC3)C2)s1 (configuration not stated)	none
CCC(C)(C)n1nnnc1CN1CCc2ccccc21	none
CC(Sc1ccccc1)C(=O)N1CCN(S(=O)(=O)c2ccccc2F)CC1 (configuration not stated)	none
N#Cc1cccc(NC(=O)CSc2ccc3c4c(cccc24)C(=O)c2ccccc2-3)c1	Myeloid diff 2 active
COc1ccc(Cc2c(C(C)(C)C)nc3ccc(C)cn23)c(C)c1	none (no result: TPT1 inhibitor)
Cn1c(=NC(=O)COc2ccccc2)sc2ccccc21	none
CCC1CCCCN1c1nc(-c2ccncc2)nc2ccccc12 (configuration not stated)	none
CCOc1ccccc1NC(=O)CN1C(=O)CSC(C)C1=O (configuration not stated)	none
Cc1nnc(N2CCC(C(=O)N3CCCCCC3)CC2)c2nn(-c3ccc(Cl)cc3)c(C)c12	Myeloid diff 2 inconclusive
N#CCCN(Cc1cccs1)C(=O)Nc1ccccc1	none
Cc1ccc(-c2nc3c4ccccc4ccn3c2Cc2ccccc2C(F)(F)F)cc1	none (no result: TPT1 inhibitor, Rpn11 block)
O=C(NCCO)Nc1ccc(Cl)cc1	none
C#CCOCCOCCOCCNc1nc(N2CCN(C(=O)CCCCCCCCCCNC(=O)[C@H]([C@@H](C)CC)n3cc(CCCCCN)nn3)CC2)nc(N2CCN(C(=O)CCCCCCCCCCNC(=O)[C@H]([C@@H](C)CC)n3cc(CCCCN=C(N)N)nn3)CC2)n1	Rpn11 block 88
CC(=O)c1c(C)[nH]c(C(=O)OCC(=O)NCc2ccc3c(c2)OCO3)c1C	Myeloid diff 2 active (no result: TPT1 inhibitor)
COC(=O)c1ccccc1COn1c(=O)c[n+]([O-])c2ccccc21	Myeloid diff 2 active
CN1C(=O)/C(=C/c2cn(CC(=O)NCc3ccco3)c3ccccc23)NC1=S	none (no result: Rpn11 block, HNF4A DNA FP, Myeloid diff 2)
CCOC(=O)C1C(=O)NC(SCC(=O)Nc2nccs2)=C(C#N)C1c1ccccc1OCC (configuration not stated)	Rpn11 block 61
CCC/C(C#Cc1ccc(N(C)C)cc1)=C1/c2ccccc2C(=O)N1c1ccccc1	Myeloid diff 2 active (not shown: TPT1 inhibitor, Rpn11 block)
CCOC(=O)c1c(-c2ccccc2)csc1NC(=O)/C(C#N)=C/c1ccc(OC)c(OC)c1	Myeloid diff 2 active
Cc1c(C)c2c(OCC(=O)Nc3cccnc3)cc3c(c2oc1=O)CCC(C)(C)O3	HNF4A DNA FP 55
CC(=O)Nc1ccc(S(=O)(=O)N(CC(=O)Nc2cc(C)on2)Cc2ccc(F)cc2)cc1	none
OCC1CCCC(n2cnc3c(=S)nc[nH]c32)O1 (configuration not stated)	Myeloid diff 2 active
C#CCOCCOCCOCCNc1nc(N2CCOCC2)nc(N2CCN(C(=O)CCCCCCCCCCNC(=O)[C@@H]([C@H](C)CC)n3cc(CCCCCN)nn3)CC2)n1	Myeloid diff 2 active
COc1cc2c(c(OC)c1O)C(=O)CO2	none
Cc1ccc(NC(=O)COC(=O)CCC(=O)c2cccs2)c(C)c1	Myeloid diff 2 active
O=C(NCCNC(=O)Nc1ccc(Cl)cc1)Nc1ccc(Cl)cc1	Myeloid diff 2 active (no result: TPT1 inhibitor)
CN(C)c1ccc(/C=C/c2cc[n+](C)cc2)cc1	HNF4A DNA FP 67.9 (not shown: Rpn11 block, Myeloid diff 2)

Assay outcomes deposited in PubChem BioAssay by several laboratories.
